Reference: publication PMC4552634, “A New Set of Chemical Starting Points with Plasmodium falciparum Transmission-Blocking Potential for Antimalarial Drug Discovery” (PLoS ONE, 2015)
Among all 13,000 compounds or so, about 3,200 (25%) showed an effect of 50% or more. Some of the results follow.

tested on: P. falciparum stage V gametocytes; parameters: BacTiter-Glo ATP luminescence viability of purified stage V gametocytes in 384-well plates, per cent inhibition versus DMSO; conditions: 48 h, 5 µM; inhibitor

| SMILES | % Inhibition [%] |
| --- | --- |
| O=C(NCCN1CCCC1)c1ccc(-c2ccc(-c3nc4cc(C(F)(F)F)ccc4[nH]3)s2)cc1 [TCMDC-132315] | 12.27 |
| COc1ccc(Nc2nccc(N3CCC(NC(=O)Nc4cccc(C(C)=O)c4)C3)n2)cc1 (stereo not shown) [TCMDC-133610] | -16.63 |
| COc1cc(C2NCC3(CCOCC3)c3cc4c(cc32)OCCO4)cc(OC)c1OC (stereo not drawn) [TCMDC-125743] | -20.6 |
| CC(=O)NCCNCc1cccc(C(=O)NCc2cccc(C(F)(F)F)c2)c1 [TCMDC-140900] | 22.07 |
| CCOC(=O)c1cccc(NC(=O)Nc2cccc(-c3ncc(OCCCN)c4c3nc(-c3nonc3N)n4CC)c2)c1 [TCMDC-136205] | 109.2 |
| CC1(C)CCC(=Cc2ccc(Cl)cc2)CC1(O)Cn1ccnc1 (stereo not shown) [TCMDC-125222] | 20.04 |
| O=C(NCC1CCN(CCN2CCC(c3cn(CCO)c4ccccc34)CC2)CC1)c1ccc(-c2ccc(C(F)(F)F)cc2)cc1 [TCMDC-138856] | 114.3 |
| COc1ccc(-c2cc(C(=O)N[C@@H](Cc3ccccc3)C(=O)NCCN3CCCCC3)ccc2O)cc1 [TCMDC-140804] | 32.57 |
| CCOc1ccc(N2CCN(CCCCNC(=O)c3ccc(NC(=O)c4ccc(Cl)cc4)cc3)CC2)c(OCC)c1 [TCMDC-138243] | 4.088 |
| CC(C)[C@H](NC(=O)c1ccc(O)c(-c2ccc(Cl)c(Cl)c2)c1)C(=O)NCCN1CCCCC1 [TCMDC-140858] | 1.563 |
| O=C(NCCCCN1CCC(c2ccc([N+](=O)[O-])cc2)CC1)c1ccc(NC(=O)c2ccc(Cl)cc2)cc1 [TCMDC-138350] | 25.02 |
| CN(Cc1cnc2nc(N)nc(N)c2n1)c1ccc(C(=O)N[C@H](CCC(=O)OC(C)(C)C)C(=O)N[C@@H](CCC(=O)OC(C)(C)C)C(=O)OC(C)(C)C)cc1 [TCMDC-137262] | -6.983 |
| CC(=O)c1sc(NC(=O)Nc2ccc(C)cc2C)nc1C [TCMDC-124895] | -9.928 |
| CC(C)COc1ccc(Cl)cc1Cc1ccc(-c2nc3ccc(CCN(C)C)cc3[nH]2)o1 [TCMDC-136891] | 30.85 |
| O=C(Nc1ccc(Cl)cc1)c1cccc(CN2CCCN(Cc3cccc(O)c3)CC2)c1 [TCMDC-135963] | -7.455 |
| O=S(=O)(c1ccccc1)n1ccc2cc(Nc3ncnc4cc(C#C[C@H]5CCCN5)sc34)ccc21 [TCMDC-138913] | 83.41 |
| CN(CCC(CCN1CCC(c2c[nH]c3ccccc23)CC1)c1ccccc1)C(=O)Nc1ccc(Cl)c(Cl)c1 (stereo not shown) [TCMDC-139625] | -72.07 |
| COc1ccc(NC(=O)/C=C/c2ccccc2Cl)cc1OCCN1CCC(NCc2cccnc2)CC1 [TCMDC-140758] | -13.35 |
| O=C(Nc1ccc(-c2cccc(-c3nc4ccc(F)cc4[nH]3)c2)cc1)Nc1ccc(F)c(F)c1F [TCMDC-133235] | -6.689 |
| CCN(CC)c1cc(C)c2cc(NC(=O)c3cc(=O)c4ccccc4o3)ccc2n1 [TCMDC-123592] | 0.01985 |
| Cc1cccc2nc(-c3ccc(-c4ccc(CN5CCC(C(N)=O)CC5)cc4)s3)[nH]c12.O=C(O)C(F)(F)F [TCMDC-132695] | 10.69 |

| SMILES | % Inhibition [%] |
| --- | --- |
| Fc1cccc(COc2ccc(Nc3ncnc4sc(C#Cc5ncc[nH]5)cc34)cc2Cl)c1 [TCMDC-135407] | -1.353 |
| CCOC(=O)c1ccc(NC(=O)N(Cc2ccc(-c3ccc(CN4CCNCC4)cc3)cc2)C2CCN(Cc3ccccc3)CC2)cc1 [TCMDC-139651] | 101.9 |
| CN(C)c1ccc(C2c3nc[nH]c3CCN2C(=O)Nc2cccc([N+](=O)[O-])c2)cc1 (stereo not shown) [TCMDC-141569] | 12.33 |
| O=C1C2C3SC(c4c3ccc3ccccc43)C2C(=O)N1c1ccccc1 (stereo not shown) [TCMDC-123946] | -5.395 |
| O=S(=O)(Nc1ccc(CCN2CCCCC2CCN2CCCC2)cc1)c1ccc(-c2ccccc2)cc1 (stereo not shown) [TCMDC-134095] | 70.29 |
| O=C(Nc1cccc(F)c1)c1ccc(C(=O)NC2CCN(CC3CCCCC3)C2)cc1 (stereo not shown) [TCMDC-136741] | 0.01446 |
| Cc1cc(N2CCN(C3CCCCC3)CC2)nc2cccc(O)c12 [TCMDC-124411] | 54.36 |
| N#Cc1cc(N(CCCOc2cccc(OC(F)(F)F)c2)Cc2ccccc2C(F)(F)F)ccc1C(F)(F)F [TCMDC-132783] | -11.19 |
| CN1CCN(CCCN(Cc2ccc(-c3ccc(CNC4CCCC4)cc3)cc2)C(=O)CCC2CCCC2)CC1 [TCMDC-140560] | 99.06 |
| O=C(NCCc1ccccc1)N(Cc1ccccc1-c1cccc(CNCc2ccc3c(c2)OCO3)c1)C1CCN(Cc2ccccc2)CC1 [TCMDC-140614] | 15.63 |
| COc1ccc(CN(C)CCCOc2ccc(NC(=O)c3cccc4c(=O)c5cccc(C)c5[nH]c34)cc2)cc1OC [TCMDC-131850] | 23.76 |
| CCC1(c2ccccc2)N=C(N)N(CCCc2ccccc2)C1=O (stereo not shown) [TCMDC-136547] | 23.07 |
| O=C(CN1CCN(S(=O)(=O)C=Cc2ccccc2)CC1)Nc1cc(C(F)(F)F)ccc1Cl [TCMDC-124538] | -9.823 |
| Cc1cccc2nc(-c3cccc(-c4cccc(CNCCCN5CCCC5=O)c4)c3)[nH]c12.O=C(O)C(F)(F)F [TCMDC-132751] | 3.721 |
| Nc1nccc(-c2ccc3c(/C=C/c4ccccc4)cnc(N)c3c2)n1 [TCMDC-136382] | -22.89 |
| CCOC(=O)N[C@@H]1CN[C@@H](C#Cc2cc3c(Nc4ccc(OCc5cccc(F)c5)c(Cl)c4)ncnc3s2)C1 [TCMDC-135402] | -37.93 |
| Cl.Oc1ccc(C2CNCCc3c2cc(O)c(OCc2ccccc2)c3Cl)cc1 (stereo not drawn) [TCMDC-141979] | 17.32 |
| COc1ccccc1CCNc1nc(C)cc(NCCC(=O)Nc2ccccc2)n1 [TCMDC-134800] | 76.83 |
| O=C(Nc1cccc(-c2ccc(CN3CCCC3)cc2)c1)c1ccc(F)cc1 [TCMDC-132636] | -0.2818 |
| Cc1ccc2c(c1)C1(CC(=O)N(CCc3scnc3C)C1=O)C(=O)N2Cc1ccccc1 (stereo not shown) [TCMDC-136702] | 3.881 |
| CN(C)Cc1ccc2cc(NC(=O)c3ccc(-c4ccc(Cl)cc4)cc3)ccc2c1 [TCMDC-134694] | 77.36 |

| SMILES | % Inhibition [%] |
| --- | --- |
| O=C(O)C(F)(F)F.c1ccc(-n2ncc(CNCc3ccc(-c4cccc(-c5nc6ccccc6[nH]5)c4)cc3)n2)cc1 [TCMDC-132564] | -40.42 |
| Cc1cc(NN=Cc2ccccc2Cl)c2ccccc2n1 [TCMDC-142059] | -35.38 |
| CCCc1cnc2nc(N)nc(N)c2c1C [TCMDC-138066] | 12.33 |
| Cc1cc(N(C)C)nc(Nc2ccc(NC(=O)C3CCCCC3)cc2)n1 [TCMDC-124978] | 11.42 |
| Fc1ccc2[nH]c(-c3cccc(-c4cccc(CNCCN5CCNCC5)c4)c3)nc2c1 [TCMDC-132860] | 97.72 |
| O=C(Nc1ccc2c(c1)CCC2)c1ccc(N2CCN(c3ccncc3)CC2)cn1 [TCMDC-135155] | 0.5792 |
| CCCCc1ccc(C(=O)Nc2ccc3nc(N4CCN(C)CC4)cc(C)c3c2)cc1 [TCMDC-125570] | -31.24 |
| Cc1ccc2nc(C)cc(NN=Cc3ccccc3Cl)c2c1 [TCMDC-142062] | -47.12 |
| CCOc1cc(C(=O)NC2CCN(Cc3ccccc3)CC2)ccc1-c1nc2cc(Cl)c(F)cc2[nH]1 [TCMDC-140096] | -27.97 |
| N#Cc1cccc(NC(=O)c2cccc(S(=O)(=O)NC3CCN(CC4CCCCC4)C3)c2)c1 (stereo not shown) [TCMDC-132508] | 83.68 |
| O=C(Nc1nc(-c2cc(F)ccc2F)cs1)c1cncc(Br)c1 [TCMDC-123613] | -58.06 |
| CCOC(=O)N(C)/N=C/[C@H](CCc1ccccc1)NC(=O)[C@H](CC(C)C)NC(=O)c1cc2cccc(OC)c2o1 [TCMDC-136018] | 75 |
| CN(C)CCOc1cc(NC(=O)Nc2cccc([N+](=O)[O-])c2)ccc1I [TCMDC-139158] | 11.15 |
| CCCCC(N)COc1cccc2c(-c3ccncc3)c(-c3cccc(NC(=O)Nc4ccccc4)c3)nn12 (stereo not drawn) [TCMDC-135537] | 58.08 |
| COc1ccc(OC)c(Cc2cnc3nc(N)[nH]c(=O)c3c2C)c1 [TCMDC-138103] | 16.49 |
| O=C1NC(=O)C(c2cccc(NC(=O)c3ccncc3)c2)=C1c1ccccc1 [TCMDC-140924] | 2.839 |
| COc1ccc2nc3cc(Cl)ccc3c(NCCN3CCN(C)CC3)c2c1 [TCMDC-137476] | 105 |
| N#Cc1ccc(Cn2ccc3c4c(N)nc(N)nc4ccc32)cc1 [TCMDC-137820] | 103.8 |
| COc1ccc2nccc([C@@H](O)CN3CCC(NCc4cc5ccccc5[nH]4)CC3)c2c1 [TCMDC-140520] | 22.46 |
